CBFb-RUNX1 inh = qHTS Assay for Compounds Blocking the Interaction Between CBF-beta and RUNX1 for the Treatment of Acute Myeloid Leukemia | AID 1477, 2009 | AlphaScreen CBFb-His/RUNX1-biotin binding, biochemical | 230,000 tested, under 10 active | Runt-related transcription factor 1 (Homo sapiens) + Core-binding factor subunit beta … | Potency, µM (series often up to 59.8 µM), most hits filed as inhibitors
Target sequence (Q01196 whole entry, looked up): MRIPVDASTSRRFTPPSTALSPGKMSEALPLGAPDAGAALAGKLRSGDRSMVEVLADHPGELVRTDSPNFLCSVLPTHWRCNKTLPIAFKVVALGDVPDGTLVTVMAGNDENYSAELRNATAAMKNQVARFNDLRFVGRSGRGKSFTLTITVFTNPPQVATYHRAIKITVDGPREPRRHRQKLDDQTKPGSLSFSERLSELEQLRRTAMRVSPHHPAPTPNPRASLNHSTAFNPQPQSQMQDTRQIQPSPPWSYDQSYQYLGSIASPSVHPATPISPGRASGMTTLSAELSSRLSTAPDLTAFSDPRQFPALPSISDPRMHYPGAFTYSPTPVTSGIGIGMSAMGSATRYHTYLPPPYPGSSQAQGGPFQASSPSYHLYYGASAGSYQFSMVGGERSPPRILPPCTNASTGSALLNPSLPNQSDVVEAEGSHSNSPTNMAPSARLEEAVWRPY
Target sequence (Q13951 whole entry, looked up): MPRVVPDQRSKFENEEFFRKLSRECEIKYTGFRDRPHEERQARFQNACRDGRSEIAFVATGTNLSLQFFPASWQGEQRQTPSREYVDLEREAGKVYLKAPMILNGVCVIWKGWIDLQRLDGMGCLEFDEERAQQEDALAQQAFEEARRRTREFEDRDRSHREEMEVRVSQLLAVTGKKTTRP
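Proteins preincubated together for 20 min at RT before compound addition; 15 min later, nickel and streptavidin beads were added and left 90 min prior to AlphaScreen measurement.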
a7 integrin act = qHTS for Activators of Integrin-Mediated Alleviation for Muscular Dystrophy; 350,000 compounds, 0.064% hits; alpha7betagal myoblasts, beta-gal FDG fluorescence, 48 h; Potency, µM (series often up to 38.3 µM), most hits filed as activators; further: nearly all actives have a fitted effect of over 60% in size
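Alpha7betagal+/- myoblasts (passage 13) were plated 16-24 hr, then exposed to compounds (1:260 dilution of DMSO stock) for 48 hours at 37C. After MPER lysis, β-galactosidase reporter activity was read as FDG fluorescence (ex 480/em 540) after 30 minutes.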
D3 antag = qHTS of D3 Dopamine Receptor Antagonist: qHTS. max response, negative = inhibition, %. AID 652054, 2013. D3R cells, DiscoveRx beta-arrestin luminescence, antagonist mode; stronger effect = lower value. D(3) dopamine receptor (Homo sapiens), P35462. 360,000 compounds, 2.5% hits; in the data active means max response below about -50%; inconclusive means no clear call, values can overlap the other calls
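Cells expressing the human receptor were seeded at 1500 cells/well, incubated overnight at 37 degrees C in 5% CO2, then exposed to library compounds with dopamine controls for 90 minutes at 37 degrees C before luminescent detection.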
DRD3 agonist = qHTS of D3 Dopamine Receptor Agonist: qHTS. D(3) dopamine receptor (Homo sapiens), P35462. D3R DiscoveRx beta-arrestin cells, luminescence, 90 min. max activation, %. 410,000 compounds, 0.58% hits; in the data active means max activation above about 30%
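Agonist-mode cell screen: cells plated at 1500/well and incubated overnight at 37 °C, then exposed to library compounds for 90 min at 37 °C. Detection reagent was added for 30–60 min at room temperature, and luminescence was read.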
MBNL1 CUG block = qHTS Assay for Inhibitors of MBNL1-poly(CUG) RNA binding; Muscleblind-like protein 1 (Homo sapiens), Q9NR56; TR-FRET MBNL1-His/biotin-(CUG)12 binding, 665/545 ratio; AID 2675, 2010; 280,000 compounds, 0.036% hits; Potency, µM (highest dose often 57.5 µM), actives largely listed as inhibitors; active means well fitted inhibition curve with a large enough effect in the signal ratio, with a control signal flat, not every such curve was filed as active; inconclusive means small, poorly fitted or top-dose-only effect, or effect the other way, or a change in a side signal; inactive means no such curve, though single readings can be large or run the other way; the % refers to the signal ratio
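TR-FRET between His-tagged MBNL1 and biotin-(CUG)12 RNA, detected with Tb anti-His antibody (0.055 ng/ul) and streptavidin-XL665 (5 nM), 60 min at room temperature. Compounds titrated 92 nM to 58 uM; 665/545 nm ratio normalized to buffer and complex controls.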
PTHR1 agonist = qHTS for PTHR1 Agonists: Primary Screen; HEK293 GP2 PTHR1 cells, GloSensor cAMP luminescence, 1 h; Parathyroid hormone/parathyroid hormone-related peptide receptor (Homo sapiens), Q03431; AID 743266, 2014; Potency, µM (top dose mostly 115 µM), actives largely listed as activators; 410,000 compounds, 0.075% hits; further: nearly all actives have a fitted effect of over 55% in size
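HEK-293-derived GP2 cells expressing PTHR1 and a GloSensor cAMP reporter, 3,000/well, plated overnight, given luciferin plus IBMX (each 0.5 mM as added) for 1 h at 37 °C, then compound for 1 h at 37 °C. Luminescence was read after 15 min at room temperature.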
Numbers stand for hits; - = inactive; ? = inconclusive; . = no result shown; ! = not active in a repeat. Rows were chosen to be rich in hits. Some 2.8% of all compounds tested hit in one or more screens of this group. Unless noted, the call rests on the fitted dose curve; in most records, active means well fitted curve in the direction sought with a large enough effect; inconclusive means small, poorly fitted or top-dose-only effect, or another doubt; inactive means no such curve, though single readings can be large; an effect the other way counts as inactive or inconclusive.

SMILES	CBFb-RUNX1 inh	a7 integrin act	D3 antag	DRD3 agonist	MBNL1 CUG block	PTHR1 agonist
COCCNCCCCOc1ccc(C)cc1[N+](=O)[O-]	?	-	-	-	-	-
Cc1ccc(NC(=O)N2CCC(C(=O)c3ccc(F)cc3)CC2)cc1	.	-	-	-	-	-
Cc1ccc(C(=O)c2c3ccc(C(F)(F)F)cc3[n+]([O-])n2CCC(N)=O)cc1	.	-	-	-	-	-
COc1ccc(OC)c(NC(=O)c2ccc(CN3CCc4ccccc4C3)cc2)c1	.	-	-109	-	-	-
COc1ccc(-c2coc3ccc(OC4OC(COC(C)=O)C(OC(C)=O)C(OC(C)=O)C4OC(C)=O)cc3c2=O)cc1 (stereo not drawn)	-	.	.	.	.	.
Cc1cccc2c(=O)cc(CSc3ccccc3NC(=O)c3cccc(F)c3)[nH]c12	.	.	.	-	.	-
COc1cc(NC(=O)NCCN2CCN(c3ccccc3)CC2)cc(OC)c1OC	.	-	-	-	-	-
O=C(O)c1ccccc1-c1c2ccc(=O)cc-2oc2cc(O)ccc12	-	.	.	.	.	.
CC(C)=CCN1CCN(C/C(Cl)=C/c2ccccc2)CC1CCO (stereo not drawn)	-	-	-62.8	-	-	-
Cc1oc(-c2ccc(Cl)cc2)nc1CN1CCCC(C(=O)NCc2ccco2)C1 (stereo not drawn)	-	-	-73	-	-	-
COc1ccc(C(CC(=O)O)NC(=O)c2ccccc2)cc1OC (stereo not drawn)	-	-	-60	-	-	-
COc1ccc(N2CCN(C(=O)CN=C3NS(=O)(=O)C(c4ccc(C)cc4)=C3C)CC2)cc1	-	-	-79	-	?	-
Cn1c(CN2CCCCC2)c(C#N)c2ccccc21	-	-	-78	-	-	-
CC(C)CN(CCCNC(=O)c1cc(=O)[nH]c2ccc(S(=O)(=O)N3CCCCCC3)cc12)CC(C)C	.	.	.	-	.	-
Cc1ccc(OCC(O)CN2CCN(CC(O)COc3ccc(C)cc3)CC2)cc1 (stereo not drawn)	-	?	?	-	-	-
COc1ccc(C2=NN(C(=O)CCC(=O)O)C(c3ccc(OC)c(OC)c3)C2)cc1 (stereo not drawn)	.	-	-50.5	-	-	-
COc1ccc(CC(O)CC2c3c(cc4c(c3OC)OCO4)CCN2C)cc1 (stereo not drawn)	.	-	-69	-	-	-
CC(C)(Oc1ccc(Cl)cc1)C(=O)NCC(c1ccco1)N1CCCCC1 (stereo not drawn)	.	-	-	-	.	-
Cc1ccc(CN2CCC(C(=O)NCCC(C)C)CC2)o1	-	-	-64	-	-	-
Cc1ccc(C(=O)c2coc3ccc(OCC(=O)O)cc23)cc1	-	-	-61	-	-	-
Cc1[nH]c2ccc(C(=O)NCCCN3CCCCC3)cc2c1C	.	-	?	-	-	18µM!
CCOC(=O)CN(C(=O)CSc1nnc(CNc2ccc(F)cc2)o1)c1ccccc1	-	-	-80	-	-	-
O=C(CNC1CCCCC1)NN=C(c1ccccc1)c1ccccc1	-	-	-	-	-	-
Cc1ccc(CNS(=O)(=O)c2cc3c(cc2Cl)NC(=O)CO3)o1	.	.	.	-	.	-
COc1cc(OC)cc(C2=Nn3c(nnc3-c3ccccc3OC)SC2)c1	-	.	.	.	.	.
O=S(=O)(c1cccc(C(F)(F)F)c1)n1c(/C=C/c2ccccc2)nc2ccccc21	.	.	.	-	.	-
O=C(Nc1ccc(F)cc1)C(c1ccnc2ccccc12)N1CCN(c2cccc(C(F)(F)F)n2)CC1 (stereo not drawn)	.	.	-	-	.	-

Assay outcomes (PubChem)
